Glyco luc inh = increase of ERlucT glycosylation luciferase signal, primary screen, N-linked glycosylation inhibitor project, D54 ERlucT cells, luminescence, set 2; D54 ERlucT glycosylation luciferase reporter, 24 h; percent of 100 nM tunicamycin response; actives 0.23% (n = 360,000); reporter increase, % at 12.5 µM;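 active = mean luciferase reporter signal, scaled so untreated is 0 and the glycosylation-blocking control 100, at or above a set limit in every replicate; inconclusive = mean reaches the limit but not every replicate does; inactive = mean below the limit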;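 also: luciferase carries N-glycosylation sites so blocking glycosylation raises the light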
MITF TRPM1 HTS = activators of MITF-driven TRPM1 promoter reporter, primary screen, cell-based, SK-MEL-5, luciferase, single point; SK-MEL-5 TRPM1-promoter luciferase, 24 h; % of positive control, neutral wells = 0; activation, % at 12.5 µM; actives 0.75% (n = 300,000);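 active = mean activation of at least 80% with every replicate also reaching 80%; inconclusive = mean reaches 80% but some replicate falls short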
PfHsp90 set2 = growth inhibition of PfHsp90-expressing yeast, primary screen, antimalarial PfHsp90 inhibitor project, S. cerevisiae, BacTiter-Glo luminescence, single point, set 2 | inhibition, % at 9.4 µM | actives 0.32% (n = 310,000) | BacTiter-Glo ATP, 48 h; yeast lacking PDR1 and PDR3 efflux regulators;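 active = every replicate shows inhibition above about 80%, whatever the replicate mean, limit read from the data; inconclusive = mean inhibition reaches the set limit but some replicate falls short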
TRPM1 prom inh = inhibitors of MITF-dependent TRPM1 promoter reporter, primary screen, cell-based, SK-MEL-5, single point, luciferase. SK-MEL-5 TRPM1 promoter luciferase, 24 h. inhibition, % at 12.5 µM. actives 0.83% (n = 330,000). AID 488899, 2010;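 active = mean inhibition across replicates of 60% or more, whatever share of single replicates reaches that level; inconclusive = some that reach 60%, reason not given; inactive = mean inhibition across replicates below 60%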
NSD2 inh = NSD2 histone methyltransferase inhibitors, primary screen, biochemical, AlphaScreen, single concentration, set 2; AID 743445, 2014; actives 0.54% (n = 310,000); NSD2 peptide methylation, 120 min; inhibition, % at 12.5 µM; in the data active = inhibition above about 50%
Wnt act = Wnt/beta-catenin pathway activators, primary screen, cell-based, plate reader, single point; Wnt/beta-catenin reporter cell assay, activator; activation, % at 9.35 µM; actives 1.2% (n = 300,000); in the data active = activation above about 30%, passing the limit was not always enough; inconclusive = no clear call, values can overlap the other calls
Numbers stand for hits. A selection: hits, their analogues and other compounds. The true share with any hit is near 2.9%.

`C(/C=C/c1ccccn1)=C\c1ccccc1` gave Glyco luc inh inactive, MITF TRPM1 HTS inactive, PfHsp90 set2 inactive, TRPM1 prom inh inactive, NSD2 inh inactive and Wnt act 42.
Screening Cc1nc(C(C)NC(=O)CCc2nnc(CCCc3ccccc3)o2)c(C)s1 (stereo not given) returned Glyco luc inh inactive, MITF TRPM1 HTS 100, PfHsp90 set2 inactive, TRPM1 prom inh inactive, NSD2 inh inactive and Wnt act 64.
Cc1cc(C(=O)Cn2nnc3ccccc3c2=O)c(C)n1Cc1cccs1 was read as Glyco luc inh inactive, TRPM1 prom inh inactive, NSD2 inh inactive and Wnt act 35.
Screening CS(=O)c1nc(-c2ccc(Br)cc2)cc(-c2ccccc2)c1C#N (stereo not given) returned Glyco luc inh inactive, MITF TRPM1 HTS inactive, PfHsp90 set2 inactive, TRPM1 prom inh 78.0, NSD2 inh inactive and Wnt act inactive.
`COC(=O)c1cc2c(c3c4cc(F)ccc4n(S(=O)(=O)c4cccc(C)c4)c13)C(=O)N(Cc1ccc(N(C)C)cc1)C2` gave Wnt act inactive.
COc1ccc(C(=O)CC(SCC(NC(C)=O)C(=O)O)c2ccc(Cl)cc2)cc1OC (stereo not given) was read as Glyco luc inh 33.2, MITF TRPM1 HTS inactive, PfHsp90 set2 inactive, TRPM1 prom inh inactive, NSD2 inh inactive and Wnt act inactive.
`CCCOC(=O)c1ccc(NC(=O)c2nc3nc(C)cc(C)n3n2)cc1` gave Glyco luc inh inactive, MITF TRPM1 HTS inactive, TRPM1 prom inh inactive, NSD2 inh inactive and Wnt act inactive.
For O=C(O)c1ccc(COc2ccc(/C=N/NC(=O)c3cccs3)cc2)cc1 the results were Glyco luc inh inactive, MITF TRPM1 HTS inactive, PfHsp90 set2 inactive, TRPM1 prom inh inactive, NSD2 inh inactive and Wnt act inactive.
Screening COc1ccccc1OCc1cc(C(=O)N(C)CCC2CCOCC2)no1 returned Glyco luc inh inactive, NSD2 inh inactive and Wnt act 40.
For O=C(O)c1cc(N/C(=N\S(=O)(=O)c2ccc(F)cc2)c2ccccc2)ccc1O the results were Glyco luc inh inactive, MITF TRPM1 HTS inactive, PfHsp90 set2 inactive, TRPM1 prom inh inactive, NSD2 inh inactive and Wnt act inactive.
Screening O=c1[nH]c(=O)c2nc3c4ccccc4c4ccccc4c3nc2[nH]1 returned Glyco luc inh 95.9, MITF TRPM1 HTS inactive, PfHsp90 set2 inactive, TRPM1 prom inh inactive, NSD2 inh inactive and Wnt act inactive.
F[B-](F)(F)COCc1ccccc1C#Cc1ccccc1 was read as Wnt act inactive.
Screening O=C(Nc1cccnc1)c1cc(-c2ccccc2)on1 returned Glyco luc inh inactive, MITF TRPM1 HTS inactive, PfHsp90 set2 inactive, TRPM1 prom inh inactive, NSD2 inh inactive and Wnt act inactive.
COc1ccc(-c2nnn3c2C2c4cc(-c5cccc(F)c5)ccc4CCN2C(=O)C3)cc1 (stereo not given) was read as Wnt act inactive.
`CCOC(=O)C1CCN(Cc2cc(Cl)c3ccccc3c2O)CC1` gave Glyco luc inh 44.0, MITF TRPM1 HTS inactive, PfHsp90 set2 inactive, TRPM1 prom inh inactive and NSD2 inh inactive.
For C(=C\c1cc(/C=C/c2ccccc2)ncn1)/c1ccccc1 the results were Glyco luc inh inactive, MITF TRPM1 HTS inactive, PfHsp90 set2 inactive, TRPM1 prom inh inactive, NSD2 inh inactive and Wnt act 37.
CN=c1scc(-c2cccs2)n1/N=C/c1ccccc1O was read as Glyco luc inh inactive, MITF TRPM1 HTS inactive, PfHsp90 set2 inactive, TRPM1 prom inh 87, NSD2 inh inactive and Wnt act inactive.
Screening Clc1ccc(CSc2nnc(-c3cccs3)o2)cc1Cl returned NSD2 inh inactive.
CS(=O)(=O)c1ccc(-c2sc3ccccc3c2C(=O)N2CCN(c3ccc(F)cc3)CC2)cc1 was read as Glyco luc inh inactive, MITF TRPM1 HTS 93.6, PfHsp90 set2 inactive, TRPM1 prom inh inactive and Wnt act 45.4.
`Cn1cnc(Sc2ncnc3nc[nH]c23)c1[N+](=O)[O-]` gave Glyco luc inh 136, MITF TRPM1 HTS inactive, PfHsp90 set2 inactive, TRPM1 prom inh inactive and Wnt act inactive.
Screening COc1ccccc1N(C(C)=O)C1=C(Cl)C(=O)c2ccccc2C1=O returned Glyco luc inh inactive, NSD2 inh inactive and Wnt act inactive.
O=C(Cc1ccc(Cl)cc1)c1ccc(O)cc1 was read as Glyco luc inh inactive, MITF TRPM1 HTS inactive, PfHsp90 set2 inactive, TRPM1 prom inh inactive and Wnt act inactive.
CCCCCCCCn1c2c(c(=N)c3ccccc31)CCC2 was read as Glyco luc inh inactive, MITF TRPM1 HTS inactive, PfHsp90 set2 inactive, TRPM1 prom inh 90, NSD2 inh inactive and Wnt act inactive.
For COc1ccc(C(=O)Nc2ccc(OCC(F)(F)C(F)F)c(C(F)(F)F)c2)cc1OC the results were Glyco luc inh inactive, MITF TRPM1 HTS inactive, PfHsp90 set2 inactive, TRPM1 prom inh inactive and NSD2 inh inactive.
Cc1cc(NC(=O)CSCc2ccc([N+](=O)[O-])cc2)no1 was read as Glyco luc inh inactive, MITF TRPM1 HTS inactive, PfHsp90 set2 inactive, TRPM1 prom inh inactive, NSD2 inh 142.7 and Wnt act inactive.
For Nc1nc(-c2cc3ccccc3o2)cs1 the results were Glyco luc inh inactive, MITF TRPM1 HTS 102.3, PfHsp90 set2 inactive, TRPM1 prom inh inactive, NSD2 inh inactive and Wnt act 55.6.
Screening COc1ncc(-c2ccc3c(c2)S(=O)(=O)c2cccc(C(=O)O)c2C3=O)cn1 returned Glyco luc inh inactive, MITF TRPM1 HTS inactive, PfHsp90 set2 inactive, TRPM1 prom inh inactive and Wnt act inactive.
For Nc1[nH]c(C(=O)c2ccccc2)c(-c2ccc(Cl)cc2)c1C(=O)c1c[nH]c2ccc(Br)cc12 the results were Wnt act inactive.
`Oc1ccc(/C=N/Nc2nccnc2Cl)cc1` gave Glyco luc inh inactive, MITF TRPM1 HTS inactive, PfHsp90 set2 inactive, TRPM1 prom inh inactive, NSD2 inh inactive and Wnt act 47.3.
Screening CCCC(=O)Nc1ccc(C(=O)COC(=O)C2CC2)cc1 returned Glyco luc inh inactive, MITF TRPM1 HTS inactive, PfHsp90 set2 inactive, TRPM1 prom inh inactive, NSD2 inh inactive and Wnt act 48.
CC(C)(C)c1ccc(OCC(=O)Nc2ccncc2)c(Br)c1 was read as Glyco luc inh 34.0, MITF TRPM1 HTS inactive, PfHsp90 set2 inactive, TRPM1 prom inh inactive, NSD2 inh inactive and Wnt act inactive.
COc1cccc(CN(C)C[C@@H]2OCc3cnnn3CCCC(=O)N([C@@H](C)CO)C[C@H]2C)c1 was read as Glyco luc inh inactive and Wnt act inactive.
For COCc1cc(N2CCN(C(=O)OC(C)(C)C)C[C@@H]2C)ccc1Br the results were Wnt act inactive.

Screening data deposited in PubChem by Broad Institute.
